Assay outcomes as filed in PubChem.
Sampled rows, rich in hits. Any-hit rate of the full collection: about 15%.
HCV inh: HCV inhibition; hit rate 3.4% among 340,000; Potency, µM (top dose mostly 41.8 µM), for inactives: at the highest dose activity change, negative = inhibition, usual class: inhibitors; Huh7.5.1 HCVcc-Cre infection, luciferase reporter, 44 h; further: potency means the concentration at half of the fitted maximal effect; on the % scale 0 is the no-effect control and ±100 the full control effect
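HCVcc-Cre virus at an moi near 0.5 was added right after compound to cells cultured 4 h from seeding (1,000 cells/well). Luciferase activity was determined 44 h later, 15 min after substrate addition at RT.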
Sm TGR inh: inhibitors of Schistosoma mansoni thioredoxin glutathione reductase | Q962Y6 | purified TGR, DTNB reduction, TNB absorbance 405 nm | Potency, µM (titrated, usually from 114 µM), without a hit: at the highest dose activity change, negative = inhibition, hits mostly inhibitors | hit rate 3% among 360,000; further: potency means the concentration at half of the fitted maximal effect; on the % scale 0 is the no-effect control and ±100 the full control effect; nearly all actives have a fitted effect of over 60% in size
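Kinetic colorimetric format: TGR-catalysed, NADPH-driven DTNB reduction monitored via TNB absorbance. Enzyme dispensed at 20 nM; compound exposure 15 min at room temperature before reaction start.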
SARS PLP yeast: blocks SARS-CoV papain-like protease in a yeast assay; S. cerevisiae expressing SARS-CoV PLpro, growth rescue; Potency, µM (series often up to 32.9 µM), without a hit: at the highest dose activity, positive = growth rescue, most hits filed as activators; hit rate 0.19% among 330,000; calls by dose curve; further: potency means the concentration at half of the fitted maximal effect; 0% is about no effect; nearly all actives have a fitted effect of over 55% in size
Pf growth 48h: P. falciparum growth inhibition at 48 hours (one generation) | P. falciparum luciferase growth in erythrocytes, 48 h | Potency, µM (highest dose often 28.7 µM), without a hit: at the highest dose activity change, negative = inhibition, hits mostly inhibitors | hit rate 5.9% among 310,000 | AID 504832; further: potency means the concentration at half of the fitted maximal effect; on the % scale 0 is the no-effect control and ±100 the full control effect
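Cell-based growth assay: transgenic P. falciparum expressing firefly luciferase, cultured in red cells within RPMI 1640 containing 0.5% w/v Albumax, 24 mM bicarbonate and gentamycin. A drop in luciferase activity indicates inhibition.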
Pf growth 96h: P. falciparum growth inhibition at 96 hours. P. falciparum luciferase reporter growth, 96 h. hit rate 6.9% among 320,000. AID 504834. Potency, µM (top dose mostly 28.7 µM), for the others: top-dose activity change, negative = inhibition, usual class: inhibitors; further: potency means the concentration at half of the fitted maximal effect; on the % scale 0 is the no-effect control and ±100 the full control effect
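Parasite growth measured via integrated firefly luciferase reporter in P. falciparum. Infected erythrocytes at 2% hematocrit, 0.05% parasitemia final were treated 96 hours at 37 C under 5% CO2, and luminescence was read.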
HCMV antiviral: blocks human cytomegalovirus replication. hit rate 4.5% among 410,000. HFF cells, HCMV-luciferase reporter, 72 h; active compounds read low. activity change, negative = inhibition, % at 57.5 µM; in the data active means activity change below about -60%; inconclusive means no clear call, values can overlap the other calls; inactive means above about -39%; further: on the % scale 0 is the no-effect control and ±100 the full control effect
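Compounds were evaluated in HFFs infected with an HCMV luciferase reporter virus (MOI 1 PFU/cell). Luciferase in lysates collected 72 h post infection served as the replication measure.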
* marks the source's active call; other numbers are inactive results. Unless noted, the call rests on the fitted dose curve; in most records, active means well fitted curve in the direction sought with a large enough effect; inconclusive means small, poorly fitted or top-dose-only effect, or another doubt; inactive means no such curve, though single readings can be large; an effect the other way counts as inactive or inconclusive.

COc1ccc(OC)c2sc(N(Cc3cccnc3)C(C)=O)nc12 was read as Sm TGR inh 2% and HCMV antiviral 0.
Screening Cc1ccc(NC(=O)C2CCCN(S(=O)(=O)c3c(C)noc3C)C2)cc1F (configuration not stated) returned HCV inh -4%, Sm TGR inh 1%, SARS PLP yeast 3%, Pf growth 48h inconclusive, Pf growth 96h 2.3µM* and HCMV antiviral 46.
Cc1ccc(CNC(=O)c2oc3ccc(S(=O)(=O)N4CCOCC4)cc3c2C)cc1 was read as HCV inh inconclusive, Sm TGR inh -3%, SARS PLP yeast 0%, Pf growth 48h inconclusive and HCMV antiviral -31.
Screening O=CNc1ccc2c(c1)Cc1cccc(NC=O)c1-2 returned HCV inh -14% and HCMV antiviral 38.
`C=CCn1c(NC(=O)c2ccco2)nc2ccccc21` gave HCV inh -19%, Sm TGR inh -5%, SARS PLP yeast 3%, Pf growth 48h 12µM*, Pf growth 96h 11% and HCMV antiviral 21.
For O=C1c2cccc3c(O)ccc(c23)C(=O)N1c1ccc(Cl)cc1 the results were HCV inh 3%, Sm TGR inh 25µM*, SARS PLP yeast -3%, Pf growth 96h 14% and HCMV antiviral -72*.
CC(C)OC(=O)c1c(N)n(Cc2ccco2)c2nc3ccccc3nc12 was read as HCV inh -15%, Sm TGR inh 6%, SARS PLP yeast 8%, Pf growth 48h -9%, Pf growth 96h 146% and HCMV antiviral 27.
For COc1ccc(C(=O)C2CCCN(S(=O)(=O)c3ccc(C(C)=O)cc3)C2)c(C)c1 (configuration not stated) the results were HCV inh 10µM*, Sm TGR inh 10%, SARS PLP yeast -2%, Pf growth 48h 5%, Pf growth 96h 0% and HCMV antiviral -36.
For CCN1C(=O)[C@@H]2[C@@H](c3ccc(-c4ccc(C(C)=O)cc4)c(OC)c3)N3CCCC[C@@]3(C(=O)OC)[C@@H]2C1=O the results were HCV inh -2%, Sm TGR inh -19%, SARS PLP yeast -7%, Pf growth 48h 2.9µM*, Pf growth 96h 9.3µM* and HCMV antiviral 9.
Screening Cc1ccc2c(c1)N=C(c1ccc(Cl)cc1)CO2 returned HCV inh -12%, Sm TGR inh -18%, SARS PLP yeast -9%, Pf growth 96h 68% and HCMV antiviral -102*.
`CNc1nc2cnc(Nc3ccc(C(F)(F)F)cc3)cc2n1-c1cc(OC)c(OC)c(OC)c1` gave HCMV antiviral -14.
O=C(O)CCc1ccc(-c2ccc(F)cc2)n1Cc1ccco1 was read as HCV inh 11%, Sm TGR inh 50µM*, SARS PLP yeast 1%, Pf growth 48h 11%, Pf growth 96h 21% and HCMV antiviral 36.
For Cc1cc(C)cc(S(=O)(=O)c2cn(C)c3cc(N4CCN(C)CC4)c(F)cc3c2=O)c1 the results were HCV inh 3%, Sm TGR inh 2%, SARS PLP yeast -2%, Pf growth 48h -10%, Pf growth 96h 22% and HCMV antiviral -35.
Screening COc1cccc(CNC(=O)CCCn2c(=S)[nH]c3cc4c(cc3c2=O)OCO4)c1 returned HCV inh inconclusive, Sm TGR inh 3%, SARS PLP yeast 1%, Pf growth 48h inconclusive, Pf growth 96h 22% and HCMV antiviral -23.
Screening CCn1c(SCC(=O)N2CCc3ccccc32)nnc1-c1ccncc1 returned HCV inh 1%, Sm TGR inh -3%, SARS PLP yeast -3%, Pf growth 48h 4%, Pf growth 96h 58% and HCMV antiviral 6.
For O=C(NCC(=O)N(c1ccc2c(c1)OCCO2)C(C(=O)NC1CCCC1)c1ccco1)c1ccco1 (configuration not stated) the results were HCV inh 8%, Sm TGR inh -30%, SARS PLP yeast -14%, Pf growth 48h inconclusive, Pf growth 96h 0.83µM* and HCMV antiviral -2.
For CCOc1ccc(C(=O)CC(NCc2cccs2)C(=O)O)cc1 (configuration not stated) the results were HCV inh inconclusive, Sm TGR inh 6.3µM*, SARS PLP yeast -1%, Pf growth 48h inconclusive, Pf growth 96h 0% and HCMV antiviral 10.
COc1cc2c(c(O)c1OC)-c1c(cc(OC)c(OC)c1OC)C[C@@H](C)[C@@H](C)C2 was read as HCV inh -17%, Sm TGR inh 13%, SARS PLP yeast -5%, Pf growth 48h 13µM*, Pf growth 96h inconclusive and HCMV antiviral -60*.
`CC1=C(C(=O)NCc2cccc(Cl)c2)C2(CCCCCC2)OC1=O` gave Sm TGR inh -9% and HCMV antiviral inconclusive.
`O=C(NC1CCCCC1)C(CCc1ccccc1)N1CCc2ccccc2C1` (configuration not stated) gave HCMV antiviral -14.
`Cc1ccc(/C=C2\Oc3c(ccc(O)c3CN3CCN(C)CC3)C2=O)cc1` gave HCV inh 17%, Sm TGR inh -17%, SARS PLP yeast 1%, Pf growth 48h inconclusive, Pf growth 96h inconclusive and HCMV antiviral -12.
For CC(C)CCN1C(=O)c2ccc(C(=O)Nc3ccccn3)cc2C1=O the results were HCV inh -4%, Sm TGR inh -14%, SARS PLP yeast 2%, Pf growth 48h 10%, Pf growth 96h 11% and HCMV antiviral 10.
CC(C)(CO)NCc1cc(Br)ccc1OCc1ccccc1 was read as HCV inh 8%, Sm TGR inh 0%, SARS PLP yeast 4%, Pf growth 48h 10µM* and HCMV antiviral 13.
`COc1ccc(Br)cc1[C@H]1[C@@H]2C=CCC[C@@]2(C)C(=O)N1Cc1ccccc1` gave HCV inh -12%, Sm TGR inh -7%, SARS PLP yeast -18%, Pf growth 48h inconclusive, Pf growth 96h 12µM* and HCMV antiviral 16.
CC(C)C[C@H](NC(=O)C1CCN(S(=O)(=O)c2ccccc2)CC1)C(=O)NCc1ccccn1 was read as HCV inh 9%, Sm TGR inh -31%, SARS PLP yeast -3%, Pf growth 48h -18%, Pf growth 96h 7% and HCMV antiviral -20.
Screening COc1ccc(N(C)S(=O)(=O)c2cccc(C(=O)NC3CCC(C)CC3)c2)cc1 (configuration not stated) returned HCV inh inconclusive, Sm TGR inh 13%, SARS PLP yeast 2%, Pf growth 48h 0%, Pf growth 96h inconclusive and HCMV antiviral -62*.
`C/C=C\C=C/C(=O)Nc1cccc(C2=NOC3(C2)C[C@@H](C(N)=O)N(C(=O)/C=C/CC)C3)c1` (some centres not stated) gave HCV inh 4%, Sm TGR inh 1.8µM*, SARS PLP yeast 1%, Pf growth 48h 58% and Pf growth 96h 59%.
Screening Cc1ccc(NS(=O)(=O)c2ccc(Cl)c(NC(=S)NC(=O)C3CCCCC3)c2)cc1Cl returned HCV inh 11µM*, Sm TGR inh -1%, SARS PLP yeast -21%, Pf growth 48h inconclusive, Pf growth 96h inconclusive and HCMV antiviral 13.
`O=C1CCN(S(=O)(=O)c2ccc(Cl)cc2)C(c2ccccc2)C1` (configuration not stated) gave HCMV antiviral -16.
